Screen size: about 1,500 compounds; about 460 (31%) were called active. Not shown: some 1% with an inconclusive outcome. Not all results are given here. Potency and affinity values are given separately. Values without a mark were called inactive.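 The calls were made as follows: active = curve reaches 40% activation over neutral controls at an AC40 no higher than the top valid tested concentration; inconclusive = no clear call, values can overlap the other calls; inactive = signal moving opposite to the expected increase, and the rest.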

A short description of the assay: activators of glucose-dependent insulin secretion, dose response, cell-based, INS-1E, Gaussia luciferase, luminescence, cherry-pick, set 2 (AID 977607).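 Also: 0% = median of the plate neutral control wells.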 The note with it: INS-1E GLuc insulin secretion reporter, 2-3 h, hits give high values; at 35 µM, 100% = signal doubled over neutral wells unless noted.
Consider `CC(=O)Nc1cccc(-n2c(=O)n(Cc3ccccc3)c(=O)c3[nH]cnc32)c1`, for which the max activation was 18.8% [at 1.2 µM, 100% = signal doubled over neutral wells].
Then `N#CCCCc1cc2ccccc2cn1`, with -14.5% [at 0.046 µM, 100% = signal doubled over neutral wells].
Then `COc1ccc(/C=N/NC(=O)Cn2cnc3ccccc3c2=O)cc1OC`, with 23.7% [at 11 µM, 100% = signal doubled over neutral wells].
For `COc1cc(/C=N/NC(=O)CNC(=O)c2cccs2)ccc1O`, the max activation is -23.7% [at 0.015 µM, 100% = signal doubled over neutral wells].
Then `COc1cc(/C=N/Nc2cc(C)nc(NS(=O)(=O)c3ccc(C)cc3)n2)ccc1O`, with 36.9% [at 3.8 µM, 100% = signal doubled over neutral wells]; and `CCNc1nc(CC)nc2c1oc1ccccc12`, with -18.9% [at 0.015 µM, 100% = signal doubled over neutral wells]; and `N#CCc1nn2c(-c3ccccc3)ccnc2c1C#N`, with -20% [at 0.015 µM, 100% = signal doubled over neutral wells].
Next, `Cc1cccc(-n2c(C)c(C)c3c(N)ncnc32)c1`: 29.8%.
For the compound `COc1ccc(/C=C/c2nc(C#N)c(NCCN(C)C)o2)cc1OC`, the max activation was -15.9% [at 0.42 µM, 100% = signal doubled over neutral wells].
As to `CCOCC(=O)Nc1c(C(=O)OCC)oc2ccccc12`, the max activation was 28.8% [at 3.8 µM, 100% = signal doubled over neutral wells].
With `Nc1[nH]c(C(=O)c2ccccc2)c(-c2ccncc2)c1C(=O)NCc1cccc2ccccc12`, the max activation was -29.2%.
With `C[C@@H]1CN([C@H](C)CO)C(=O)c2cc(C3=CCCCC3)cnc2O[C@H]1CN(C)C(=O)CN1CCOCC1`, the max activation is -24.7% [at 0.005 µM, 100% = signal doubled over neutral wells].
Next, `O=C(c1cccs1)N(Cc1cccc(F)c1)C1CCS(=O)(=O)C1` (centres undefined): 26.2% [at 0.005 µM, 100% = signal doubled over neutral wells]; `O=C(c1cccs1)N(Cc1ccc(Cl)cc1)C1CCS(=O)(=O)C1` (centres undefined): 21.3%; `CCOC(=O)C1=NN(C(=O)Nc2cccc(C(F)(F)F)c2)C2C(=O)N(c3cccc(C(F)(F)F)c3)C(=O)C12` (centres undefined): 17.3% [at 3.8 µM, 100% = signal doubled over neutral wells].
Take `N#Cc1ccc(-c2ccc3c(c2)[C@@H]2[C@@H](CCN2C(=O)C2CCCC2)[C@@H](CO)N3)cc1`: the max activation was -29.6%.
Then `O=C(CCn1nc(-c2ccc(Cl)cc2)ccc1=O)NCCCN1CCCCCC1`, with -17.5% [at 0.005 µM, 100% = signal doubled over neutral wells]; and `CC(C)(C)C1=Nn2c(nnc2C2CCCCC2)SC1`, with 27% [at 11 µM, 100% = signal doubled over neutral wells]; and `C=CCNc1cc(C)oc(=O)c1C(=O)CCC`, with -21.1% [at 0.015 µM, 100% = signal doubled over neutral wells].
Then `CCN1CCN(CCCNC(=O)c2ccc3c(c2)N(Cc2ccccc2)CCS3)CC1`, with -25.6% [at 11 µM, 100% = signal doubled over neutral wells].
Consider `CCOC(=O)c1sc2nc(C)[nH]c(=O)c2c1C`, for which the max activation was 8.29% [at 0.135 µM, 100% = signal doubled over neutral wells].
Next, `CCCCc1nc(N)c(C#N)c(-c2ccco2)c1CCC`: 35.2%; `COc1ccc(CCNC(=O)CCC(=O)c2cccs2)cc1OC`: 35.6% [at 1.2 µM, 100% = signal doubled over neutral wells]; `COc1ccc(CCNC(=O)CCCc2nnc3n(C)c(=O)c4sccc4n23)cc1OC`: -17.7% [at 0.0016 µM, 100% = signal doubled over neutral wells].
Then `COc1ccc(-n2c3c(c(=O)[nH]c2=O)C(NS(=O)(=O)c2ccc(Cl)cc2)(C(F)(F)F)C(=O)N3)cc1` (centres undefined), with -27.1% [at 0.015 µM, 100% = signal doubled over neutral wells].
Then `N#Cc1cnn2c(C(F)(F)F)cc(-c3ccccc3)nc12`, with -14.3% [at 0.0016 µM, 100% = signal doubled over neutral wells].
For `Cc1cc(C)c(CSc2nnnn2-c2ccc(C(=O)O)cc2)c(C)c1`, the max activation is -11.8% [at 1.2 µM, 100% = signal doubled over neutral wells].
Next, `O=C(c1cccnc1)N(Cc1ccccc1)c1ccccc1`: 25.1%; `CCCNC(=O)C1(C)CCCN(Cc2cccn2C)C1` (centres undefined): -16.6% [at 3.8 µM, 100% = signal doubled over neutral wells]; `CC(=O)Nc1ccc(Cl)c(-c2nc3ncccc3o2)c1`: 24% [at 0.005 µM, 100% = signal doubled over neutral wells].
Next, `CC(C)CCN(CC(=O)NCc1ccc(F)cc1)S(=O)(=O)c1ccccc1F`: -38.5% [at 11 µM, 100% = signal doubled over neutral wells].
Then `CCOc1nc(NC(=O)NS(=O)(=O)Oc2ccccc2Cl)nc(-c2ccccc2)n1`, with -20.8% [at 0.0016 µM, 100% = signal doubled over neutral wells]; and `Cc1ccc(-c2ccc([C@@H]3[C@@H]4CN(Cc5ccccc5F)C[C@H]3N4)cc2)cc1`, with 26.7% [at 0.42 µM, 100% = signal doubled over neutral wells]; and `CC1Oc2ccccc2N(Cc2cccc(F)c2)C1=O` (centres undefined), with -13.7% [at 0.005 µM, 100% = signal doubled over neutral wells].

The values are drawn from PubChem BioAssay AID977607 (Broad Institute, 2014).
